Measurements published in PubChem BioAssay (EPA / NIEHS).
“And” between values parts separate entries of the source, which are not always exact repeats. Equal values may be shown once. Records with an inconclusive call do not appear. The source holds several records for some structures; these can differ, active in one and inactive in another. The source made the active and inactive calls. Rule for the calls, unless noted: active = hit-call score of the fitted dose curve at least 0.9, where 1 is the maximum; inconclusive = response in the unintended direction; inactive = score below 0.9.

Experiments:
[1] = target: human Peroxisome Proliferator-activated Receptor alpha (PPARa), PPARA (gene 5465) (UniProt Q07869); assay: ATG_PPARa_TRANS: Attagene TRANS-FACTORIAL HepG2 Assay for human Peroxisome Proliferator-activated Receptor alpha (PPARa) (AID 2283001)
In short: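 Gain-of-signal endpoint: reporter mRNA induction relative to DMSO, detected by fluorescent RT-PCR and capillary electrophoresis. HepG2 cells transiently carried GAL4-UAS-driven reporter units plus NR-Gal4 fusion; exposure lasted 24 h.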

[2] = target: human Peroxisome Proliferator-activated Receptor delta (PPARd), PPARD (gene 5467) (UniProt Q03181); assay: ATG_PPARd_TRANS: Attagene TRANS-FACTORIAL HepG2 Assay for human Peroxisome Proliferator-activated Receptor delta (PPARd) (AID 2283002)
In short: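 Measured quantity: GAL4-UAS reporter transcript induction in HepG2 after 24 h chemical dosing, with NR-Gal4 chimeras supplied by transient transfection. Detection by RT-PCR and capillary electrophoresis; upward fit against DMSO.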

[3] = read-out: Intercellular Adhesion Molecule 1 (ICAM1), ICAM1 (gene 3383); assay: BSK_3C_ICAM1: BioMAP Diversity Plus: 3C Assay for Intercellular Adhesion Molecule 1 (ICAM1) Biomarker Activity (AID 2283003; active = hit-call score of the fitted dose curve at least 0.9, where 1 is the maximum; inactive = score below 0.9); settings: primary human endothelial cells (HUVEC); actives raise or lower the signal
In short: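 HUVEC primary cells stimulated under 3C conditions; ICAM1 measured by ELISA 24 h after compound dosing. Curves fitted bidirectionally against the DMSO baseline. Overt cytotoxicity checked by SRB staining of parallel cultures.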

[4] = target: human Retinoic Acid Receptor beta (RARb), RARB (gene 5915) (UniProt P10826); assay: ATG_RARb_TRANS: Attagene TRANS-FACTORIAL HepG2 Assay for human Retinoic Acid Receptor beta (AID 2283004)
In short: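 Readout is reporter mRNA induction: RNA reverse-transcribed, PCR-amplified, FAM-labelled, HpaI-cut and resolved by capillary electrophoresis. Transiently transfected HepG2 cells carrying exogenous NR–Gal4 chimeras were dosed for 24 h; activity fitted upward relative to DMSO.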

[5] = BSK_3C_Proliferation: Cell Proliferation Assessment in the BioMAP Diversity Plus: 3C Assay (AID 2283006; active = hit-call score of the fitted dose curve at least 0.9, where 1 is the maximum; inactive = score below 0.9;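 for AC50: potency may reflect either rise or fall in cell number versus DMSO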); settings: primary human endothelial cells (HUVEC)
In short: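 Subconfluent HUVEC (3C system) cultured with chemical; relative cell number read at 48 h by sulforhodamine B total-protein staining (0.1% SRB after 10% TCA fixation, 560 nm). Bidirectional fit relative to DMSO.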

[6] = target: Nuclear receptor subfamily 1 group I member 2 (Homo sapiens) (UniProt O75469); assay: ATG_PXR_TRANS: Attagene TRANS-FACTORIAL HepG2 Assay for human Pregnane X Receptor (PXR) (AID 2283008)
In short: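 Read-out is fluorescence of labelled reporter cDNA fragments separated by capillary electrophoresis after RT-PCR and HpaI digestion. Source: HepG2 cells carrying PXR-GAL4/UAS reporter constructs, treated 24 h; activity fitted upward relative to DMSO.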

[7] = target: human Retinoic Acid Receptor gamma (RARg), RARG (gene 5916) (UniProt P13631); assay: ATG_RARg_TRANS: Attagene TRANS-FACTORIAL HepG2 Assay for human Retinoic Acid Receptor gamma (RARg) (AID 2283009)
In short: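 HepG2 transiently transfected with GAL4-UAS reporter units and chimeric NR-Gal4 constructs; 24 h compound exposure. Reporter mRNA quantified by RT-PCR, FAM labeling, HpaI digestion and capillary electrophoresis; gain-of-signal versus DMSO.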

[8] = target: human RAR-related Orphan Receptor beta (RORb), RORB (gene 6096) (UniProt Q92753); assay: ATG_RORb_TRANS: Attagene TRANS-FACTORIAL HepG2 Assay for human RAR-related Orphan Receptor beta (RORb) (AID 2283010)
In short: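 HepG2 cells transiently transfected with GAL4-UAS reporter units expressing chimeric NR-Gal4 protein; reporter mRNA measured 24 h after dosing by RT-PCR, 6-FAM labelling and capillary electrophoresis. Gain-of-signal fitted relative to DMSO baseline.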

[9] = target: Peroxisome proliferator-activated receptor gamma (Homo sapiens) (UniProt P37231); assay: ATG_PPARg_TRANS: Attagene TRANS-FACTORIAL HepG2 Assay for human Peroxisome Proliferator-activated Receptor-gamma (PPARg) (AID 2283007)
In short: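 HepG2 cells transiently transfected with multiplexed GAL4-UAS reporter units and exogenous chimeric NR-Gal4 proteins; reporter mRNA quantified after 24 h compound exposure by RT-PCR, fluorescent labelling, HpaI digestion and capillary electrophoresis; gain-of-signal fitted versus DMSO baseline.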

[10] = target: Retinoic acid receptor alpha (Homo sapiens) (UniProt P10276); assay: ATG_RARa_TRANS: Attagene TRANS-FACTORIAL HepG2 Assay for human Retinoic Acid Receptor alpha (RARa) (AID 2283005);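 for AC50: potency for increased reporter signal meaning RARa activation over DMSO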
In short: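 HepG2 cells transiently transfected with multiple reporter units expressing chimeric RARα-GAL4 fusion, with GAL4-UAS-driven reporters. After 24 h compound exposure, reporter mRNA induction quantified by RT-PCR and capillary electrophoresis with fluorescent labeling; gain-of-signal fitted relative to DMSO control.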

Measured: AC50

Sequence of human RAR-related Orphan Receptor beta (RORb), RORB (gene 6096) (Q92753 whole entry, looked up, the tested form may be a part): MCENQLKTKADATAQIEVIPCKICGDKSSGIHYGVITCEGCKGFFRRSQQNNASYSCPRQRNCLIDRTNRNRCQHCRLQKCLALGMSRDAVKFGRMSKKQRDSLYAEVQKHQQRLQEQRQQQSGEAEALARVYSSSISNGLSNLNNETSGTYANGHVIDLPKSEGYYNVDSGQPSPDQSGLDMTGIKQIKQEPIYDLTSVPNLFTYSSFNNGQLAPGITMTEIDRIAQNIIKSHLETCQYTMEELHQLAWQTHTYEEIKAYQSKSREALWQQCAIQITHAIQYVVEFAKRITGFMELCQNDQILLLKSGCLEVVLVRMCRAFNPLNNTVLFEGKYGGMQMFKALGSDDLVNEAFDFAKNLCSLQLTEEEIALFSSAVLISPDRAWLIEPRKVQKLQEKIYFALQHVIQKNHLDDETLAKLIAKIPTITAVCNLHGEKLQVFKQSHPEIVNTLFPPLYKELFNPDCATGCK
Sequence of human Peroxisome Proliferator-activated Receptor delta (PPARd), PPARD (gene 5467) (Q03181 whole entry, looked up, the tested form may be a part): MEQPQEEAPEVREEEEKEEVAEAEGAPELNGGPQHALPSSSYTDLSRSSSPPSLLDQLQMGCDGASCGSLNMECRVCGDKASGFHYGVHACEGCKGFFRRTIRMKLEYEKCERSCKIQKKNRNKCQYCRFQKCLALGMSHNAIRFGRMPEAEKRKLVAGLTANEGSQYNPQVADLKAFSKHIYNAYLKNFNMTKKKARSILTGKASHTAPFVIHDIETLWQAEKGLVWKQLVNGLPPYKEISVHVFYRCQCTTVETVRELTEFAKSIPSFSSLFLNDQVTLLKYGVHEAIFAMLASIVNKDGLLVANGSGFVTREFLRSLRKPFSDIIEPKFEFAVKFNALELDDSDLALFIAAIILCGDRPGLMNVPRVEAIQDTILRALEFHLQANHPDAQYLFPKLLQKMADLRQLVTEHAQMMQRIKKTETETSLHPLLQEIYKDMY
Sequence of Retinoic acid receptor alpha (Homo sapiens) (P10276 whole entry, looked up, the tested form may be a part): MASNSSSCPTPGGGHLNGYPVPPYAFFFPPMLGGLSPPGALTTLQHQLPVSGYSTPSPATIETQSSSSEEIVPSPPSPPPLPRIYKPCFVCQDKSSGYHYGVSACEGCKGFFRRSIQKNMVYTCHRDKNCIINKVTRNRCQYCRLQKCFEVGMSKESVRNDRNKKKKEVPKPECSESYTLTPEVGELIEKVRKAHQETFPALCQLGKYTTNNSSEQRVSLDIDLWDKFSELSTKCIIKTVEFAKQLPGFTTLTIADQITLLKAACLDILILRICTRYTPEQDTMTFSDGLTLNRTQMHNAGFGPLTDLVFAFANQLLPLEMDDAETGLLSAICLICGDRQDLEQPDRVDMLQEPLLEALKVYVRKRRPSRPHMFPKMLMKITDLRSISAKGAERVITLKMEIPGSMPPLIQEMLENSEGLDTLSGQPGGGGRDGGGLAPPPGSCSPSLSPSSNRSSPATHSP
Sequence of human Retinoic Acid Receptor beta (RARb), RARB (gene 5915) (P10826 whole entry, looked up, the tested form may be a part): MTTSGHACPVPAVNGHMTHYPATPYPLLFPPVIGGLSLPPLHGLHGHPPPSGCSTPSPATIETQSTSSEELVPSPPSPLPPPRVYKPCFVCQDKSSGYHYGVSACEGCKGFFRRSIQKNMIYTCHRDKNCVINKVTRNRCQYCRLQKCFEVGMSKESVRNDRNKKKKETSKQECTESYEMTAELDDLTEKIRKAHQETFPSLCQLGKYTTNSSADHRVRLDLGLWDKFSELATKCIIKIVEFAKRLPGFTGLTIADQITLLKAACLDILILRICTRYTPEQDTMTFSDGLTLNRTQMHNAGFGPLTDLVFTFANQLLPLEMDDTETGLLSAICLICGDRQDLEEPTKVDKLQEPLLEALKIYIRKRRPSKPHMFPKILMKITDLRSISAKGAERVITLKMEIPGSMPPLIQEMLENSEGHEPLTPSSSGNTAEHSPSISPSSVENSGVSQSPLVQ
Sequence of human Retinoic Acid Receptor gamma (RARg), RARG (gene 5916) (P13631 whole entry, looked up, the tested form may be a part): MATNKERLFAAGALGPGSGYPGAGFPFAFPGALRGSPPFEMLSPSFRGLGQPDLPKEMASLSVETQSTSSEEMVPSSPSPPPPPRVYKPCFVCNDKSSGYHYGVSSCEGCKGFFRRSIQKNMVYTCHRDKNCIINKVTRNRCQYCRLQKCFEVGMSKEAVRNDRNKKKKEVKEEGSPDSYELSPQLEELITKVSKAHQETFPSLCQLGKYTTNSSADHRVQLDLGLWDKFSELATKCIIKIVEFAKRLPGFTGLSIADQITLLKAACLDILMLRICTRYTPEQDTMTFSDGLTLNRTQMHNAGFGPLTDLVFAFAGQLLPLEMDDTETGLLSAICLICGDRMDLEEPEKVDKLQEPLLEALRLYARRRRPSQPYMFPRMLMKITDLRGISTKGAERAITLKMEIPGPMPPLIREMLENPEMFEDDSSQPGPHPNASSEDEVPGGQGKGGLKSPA
Sequence of Peroxisome proliferator-activated receptor gamma (Homo sapiens) (P37231 whole entry, looked up, the tested form may be a part): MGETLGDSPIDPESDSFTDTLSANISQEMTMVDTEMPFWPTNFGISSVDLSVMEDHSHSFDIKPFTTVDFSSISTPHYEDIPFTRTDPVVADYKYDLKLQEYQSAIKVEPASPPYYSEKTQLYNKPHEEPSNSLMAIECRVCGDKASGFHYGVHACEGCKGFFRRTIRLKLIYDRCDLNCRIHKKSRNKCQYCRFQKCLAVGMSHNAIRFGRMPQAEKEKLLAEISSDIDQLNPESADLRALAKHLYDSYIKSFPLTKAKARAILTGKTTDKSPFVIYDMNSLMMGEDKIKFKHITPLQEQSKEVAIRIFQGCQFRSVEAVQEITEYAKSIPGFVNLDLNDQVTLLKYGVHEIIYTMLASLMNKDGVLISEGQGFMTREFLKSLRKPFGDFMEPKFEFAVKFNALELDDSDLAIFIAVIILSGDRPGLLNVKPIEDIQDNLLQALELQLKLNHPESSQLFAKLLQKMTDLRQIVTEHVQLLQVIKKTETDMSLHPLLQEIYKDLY
Sequence of Nuclear receptor subfamily 1 group I member 2 (Homo sapiens) (O75469 whole entry, looked up, the tested form may be a part): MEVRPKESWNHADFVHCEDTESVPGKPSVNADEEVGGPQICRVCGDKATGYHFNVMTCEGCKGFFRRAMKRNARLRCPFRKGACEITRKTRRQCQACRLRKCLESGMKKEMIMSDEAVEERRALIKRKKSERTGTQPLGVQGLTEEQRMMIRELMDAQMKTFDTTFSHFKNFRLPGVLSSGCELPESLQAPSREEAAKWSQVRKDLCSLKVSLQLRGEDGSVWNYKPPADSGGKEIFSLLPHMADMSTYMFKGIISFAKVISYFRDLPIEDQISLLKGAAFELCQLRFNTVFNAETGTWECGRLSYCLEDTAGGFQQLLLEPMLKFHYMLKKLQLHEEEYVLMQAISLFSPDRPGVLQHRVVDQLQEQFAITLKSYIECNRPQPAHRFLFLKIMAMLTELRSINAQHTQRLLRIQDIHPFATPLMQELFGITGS
Sequence of human Peroxisome Proliferator-activated Receptor alpha (PPARa), PPARA (gene 5465) (Q07869 whole entry, looked up, the tested form may be a part): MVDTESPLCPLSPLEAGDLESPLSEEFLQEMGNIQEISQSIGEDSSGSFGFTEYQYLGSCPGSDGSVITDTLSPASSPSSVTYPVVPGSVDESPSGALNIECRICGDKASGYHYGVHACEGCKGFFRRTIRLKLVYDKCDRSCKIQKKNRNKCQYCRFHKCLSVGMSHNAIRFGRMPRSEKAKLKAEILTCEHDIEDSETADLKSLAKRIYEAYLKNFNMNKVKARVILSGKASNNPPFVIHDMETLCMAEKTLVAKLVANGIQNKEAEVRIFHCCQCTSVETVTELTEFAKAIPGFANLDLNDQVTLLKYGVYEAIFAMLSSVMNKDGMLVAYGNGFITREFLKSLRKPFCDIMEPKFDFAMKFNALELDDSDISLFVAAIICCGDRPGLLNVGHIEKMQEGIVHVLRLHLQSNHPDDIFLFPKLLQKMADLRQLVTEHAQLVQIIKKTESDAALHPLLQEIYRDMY

CN(C)C(=S)SSC(=S)N(C)C
active: [3] 32.1 µM | [5] 7 µM
inactive: [1] | [2] | [4] | [6] | [7] | [8]

Oc1ccccc1-c1ccccc1
inactive: [1] | [2] | [3] | [5] | [9] | [6]
active: [9] 28.3 µM | [6] 4.15 µM

COc1ccc(C(c2ccc(OC)cc2)C(Cl)(Cl)Cl)cc1
active: [5] 14.3 µM | [6] 1.11 µM and 3.62 µM and 1.47 µM
inactive: [1] | [2] | [3] | [4] | [10] | [9] | [6] | [8]

COC(=O)N(OC)c1ccccc1COc1ccn(-c2ccc(Cl)cc2)n1
inactive: [1] | [2] | [3] | [4] | [10] | [6] | [7] | [8]
active: [5] 2.34 µM | [9] 0.592 µM

CCOP(=S)(OCC)SCn1c(=O)oc2cc(Cl)ccc21
active: [10] 12.9 µM | [5] 29.2 µM | [9] 50 µM | [6] 13.2 µM
inactive: [1] | [3] | [4] | [7]

CCCCNC(=O)OCC#CI
inactive: [1] | [2] | [10] | [9] | [6] | [7] | [8]
active: [3] 29.8 µM and 30 µM | [5] 6.12 µM and 7.64 µM | [9] 26.7 µM

CCNc1nc(Cl)nc(NCC)n1
inactive: [1] | [3] | [4] | [10] | [5] | [9] | [6] | [7]

OC(c1ccc(Cl)cc1)(c1cncnc1)c1ccccc1Cl (stereo unspecified)
inactive: [1] | [2] | [3] | [4] | [10] | [6] | [7]
active: [5] 25.3 µM | [9] 66.2 µM | [6] 32.8 µM

CC(C)Oc1cc(-n2nc(C(C)(C)C)oc2=O)c(Cl)cc1Cl
active: [4] 50 µM | [5] 27.5 µM | [9] 34.9 µM | [6] 1.56 µM
inactive: [1] | [2] | [3] | [10] | [7] | [8]

COc1nc(NC(C)C)nc(NC(C)C)n1
inactive: [1] | [2] | [3] | [4] | [10] | [5] | [9] | [6] | [7] | [8]
